KDM5B inhibitor: blocks human KDM5B histone demethylase activity; Q9UGL1; KDM5B demethylase, FDH-coupled NADH fluorescence (FDH is formaldehyde dehydrogenase); Potency, µM (top dose mostly 57.7 µM), most hits filed as inhibitors; 220,000 compounds, 2.6% hits; AID 1347165; active = well fitted inhibition curve with a large enough effect; also: nearly all actives have a fitted effect of over 70% in size
Target sequence (Q9UGL1 whole entry, looked up): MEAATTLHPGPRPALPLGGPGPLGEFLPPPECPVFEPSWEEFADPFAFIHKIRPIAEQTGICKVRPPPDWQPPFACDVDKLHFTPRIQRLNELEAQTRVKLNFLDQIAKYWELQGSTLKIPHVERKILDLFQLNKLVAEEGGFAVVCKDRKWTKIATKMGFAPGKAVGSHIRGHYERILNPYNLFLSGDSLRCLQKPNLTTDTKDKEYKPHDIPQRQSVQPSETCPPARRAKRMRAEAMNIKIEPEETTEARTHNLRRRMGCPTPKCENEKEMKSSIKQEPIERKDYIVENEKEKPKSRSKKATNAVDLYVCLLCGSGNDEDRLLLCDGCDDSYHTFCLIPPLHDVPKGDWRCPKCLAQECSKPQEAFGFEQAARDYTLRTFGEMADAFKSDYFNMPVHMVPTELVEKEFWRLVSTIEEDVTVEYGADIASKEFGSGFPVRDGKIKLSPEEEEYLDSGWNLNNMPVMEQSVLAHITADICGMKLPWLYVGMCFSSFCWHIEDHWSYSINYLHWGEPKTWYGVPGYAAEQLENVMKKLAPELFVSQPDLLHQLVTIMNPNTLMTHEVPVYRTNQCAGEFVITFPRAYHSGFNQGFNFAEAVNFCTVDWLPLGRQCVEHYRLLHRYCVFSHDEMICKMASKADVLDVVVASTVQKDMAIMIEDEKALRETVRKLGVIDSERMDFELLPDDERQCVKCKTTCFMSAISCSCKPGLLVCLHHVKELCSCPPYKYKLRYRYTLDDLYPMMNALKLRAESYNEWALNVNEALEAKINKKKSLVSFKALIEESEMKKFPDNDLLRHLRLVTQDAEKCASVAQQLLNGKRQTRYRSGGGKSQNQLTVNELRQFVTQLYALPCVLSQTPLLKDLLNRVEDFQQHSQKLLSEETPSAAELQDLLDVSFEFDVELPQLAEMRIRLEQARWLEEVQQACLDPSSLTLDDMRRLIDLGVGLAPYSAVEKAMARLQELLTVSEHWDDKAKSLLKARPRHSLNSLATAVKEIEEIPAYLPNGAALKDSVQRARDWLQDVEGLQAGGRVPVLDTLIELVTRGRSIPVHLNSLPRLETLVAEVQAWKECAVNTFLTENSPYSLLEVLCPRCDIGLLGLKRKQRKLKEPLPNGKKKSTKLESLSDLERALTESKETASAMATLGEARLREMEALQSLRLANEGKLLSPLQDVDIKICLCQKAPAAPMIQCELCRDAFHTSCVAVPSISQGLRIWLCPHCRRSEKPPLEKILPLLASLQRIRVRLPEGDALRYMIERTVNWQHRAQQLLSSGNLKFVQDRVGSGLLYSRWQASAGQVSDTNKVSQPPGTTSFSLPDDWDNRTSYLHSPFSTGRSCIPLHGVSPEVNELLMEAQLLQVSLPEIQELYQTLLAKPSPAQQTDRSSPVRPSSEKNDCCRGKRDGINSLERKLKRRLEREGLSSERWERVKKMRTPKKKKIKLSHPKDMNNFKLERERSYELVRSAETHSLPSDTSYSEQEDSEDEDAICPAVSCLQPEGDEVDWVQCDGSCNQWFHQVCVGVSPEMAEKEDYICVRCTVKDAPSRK
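Inhibition is measured as reduced NADH fluorescence generation from FDH coupling to formaldehyde release. Truncated KDM5BΔAP at 200 nM final acts on H3K4me3 peptide (12.5 µM in substrate mix) in pH 7.5 HEPES buffer with Tween-20, 30 min, room temperature.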
Numbers stand for hits; - = inactive. Many of the other results were omitted from the sample, so hits are more common in it than they were.

SMILES	KDM5B inhibitor
Cc1cccc(C)c1-c1nc(C(=O)N2CCCC2)n2ccccc12	40µM
CN(C)C(CNC(=O)c1cn(C2CCC(N)CC2)nn1)c1ccccn1 (stereo not given)	-
O=C(O)C(c1c[nH]c2cc(Br)ccc12)N1CCCN(c2ccc(C(F)(F)F)cn2)CC1 (stereo not given)	-
COc1nccnc1NC1CCN(S(=O)(=O)c2ccccc2)CC1	25.1µM
COC(=O)c1cccc(CSC(C)C(=O)NCC(C)C)c1 (stereo not given)	-
CCc1ccccc1NC(=O)c1cc2c(=O)[nH]c(C)cn2n1	-
CCOc1ccc(N/C=C/C(=O)c2cc(C)ccc2C)cc1	-
Cc1nnc(NC(=O)CN2CCN(c3cccc(C)c3C)CC2)s1	-
COc1ccc2[nH]c(C(=O)N3CCN4CCS(=O)(=O)N(C5CC5)C(=O)C4C3)cc2c1 (stereo not given)	25µM
COCCN1C(=O)CS(=O)C12CCN(C(=O)C1(c3ccc(OC)cc3)CC1)CC2 (stereo not given)	-
COc1ccc(-c2nc3ccccc3c(C)c2CC(=O)O)cc1OC	-
COc1ccc(-c2cc3nc4c(c(=O)n3[nH]2)CN(C(=O)CCCc2nc3ccccc3s2)CC4)cc1	32µM
COc1ccc(NC(=O)COc2ncnc3ccccc23)cc1Cl	-
CC(C)(C)c1ccc(-c2nnc(SCC(=O)NCc3cccs3)n2Cc2ccco2)cc1	-
O=C1CCN(C(=O)c2cccs2)CCCCCCN1	-
COc1cccc(-c2cc3c(=O)n(CCNC(=O)c4ccc(C)cc4)ccn3n2)c1	17.8µM
O=C(NC1CCCN(c2nc3ncccc3o2)C1)c1ccccc1F (stereo not given)	-
COc1cc(-c2c(NC(=O)c3cccs3)oc3ccc(Cl)cc3c2=O)cc(OC)c1OC	-
CNc1nc2c(s1)C(c1cccc(F)c1)CC(=O)N2 (stereo not given)	28µM
COc1cccc(-c2noc(CC3CCN(C(=O)CCc4ccccc4)CC3)n2)c1	-
O=C(Nc1ccccc1)c1nc2c(o1)CCN(Cc1cccnc1)CC2	-
Cc1ccc(C(CNC(=O)c2cccs2)N2CCCCC2)o1 (stereo not given)	-
Cc1cnc(C(=O)Nc2cc(Cl)c(NC(=O)c3ccc(S(C)(=O)=O)cc3)c(Cl)c2)cn1	-
N#CCSC1=Nc2ccccc2CS1	-
CC(=O)N1CCC(N2CC3(C2)C(=O)N(CCCN2CCCC2=O)C(=O)[C@@H]2C[C@@H](O)CN23)CC1	-
SMILES	KDM5B inhibitor
CC(=O)c1ccc(OCC(=O)NC2CCc3ccccc32)cc1 (stereo not given)	-
O=C1N[C@H](CCC(=O)N2CCC(c3nc4ccccc4[nH]3)CC2)C(=O)Nc2ccccc21	-
Cc1nn(-c2ccccc2)c(C)c1CN1CCC2(Cc3ccccc3CNC2=O)C1 (stereo not given)	-
CCCCNC(=O)c1cc2cc(Cl)ccc2[nH]1	-
Cc1cc(F)cc(CN2CCc3nc(C(=O)Nc4ccccc4)oc3CC2)c1	28µM
Cc1noc(C)c1-c1cc2c(c(-c3cccc(O)c3)c1)C(=O)N(C)C2	-
Cc1cc(C)c(NC(=O)C2CCCC2)c(C)c1	-
CCc1ccc(S(=O)(=O)c2nnn3c2nc(N2CCOCC2)c2ccccc23)cc1	-
O=S(=O)(NCCCO)c1ccc(Cl)cc1	-
Cc1cc(C(=O)NCc2ccccc2F)c2ccccc2n1	-
COc1cccc2cc(-c3cc(=O)oc4ccc(OS(C)(=O)=O)cc34)oc12	-
C=CCNC(=O)c1cc2cccnn2n1	31.6µM
O=C(Cc1ccccc1F)NCc1cccnc1N1CCCCC1	-
COc1cc(CCC(=O)N[C@H](C2CCNCC2)C2CC(O)C2)ccc1C (stereo not given in full)	-
Cc1ccc(C(=O)N2CCC(N3CCCC3=O)CC2)cc1	-
O=C1c2cc(N3CCOCC3)nc(-c3cccc(F)c3)c2CN1CC1CC1	35.5µM
Cc1noc2c(NCc3cnccn3)cc(-c3ccc(Cl)cc3)nc12	-
COc1cccc(C(=O)N2CC(=O)N(c3ccc(C)cc3)CC2C)c1OC (stereo not given)	-
Cc1ccc(-c2nc(C(=O)N3CCN(c4cccc(C)c4C)CC3)no2)cc1	-
C[S+](=O)([O-])c1ccc(-c2cc3c(cn2)CN(CCc2ccccc2)CCN3)cc1	39.8µM
CCCCOc1ccc(-c2nc(C3CC(=O)N(c4ccc(F)cc4)C3)no2)cc1 (stereo not given)	32µM
COc1ccc(-c2nc(C3CC3)nc3c2CCN(CCC(C)C)CC3)cc1	79µM
COc1ccc(C2Cn3nnc(-c4noc(-c5ccccc5Cl)n4)c3CO2)cc1 (stereo not given)	-
Cn1nccc1CN1CCC2(CC1)NC(=O)c1ccccc1O2	-
Cn1ccc(C(=O)N2CCC(c3nnc4n3C(C(=O)NCCc3ccc(Cl)cc3)CC4)CC2)n1 (stereo not given)	-
SMILES	KDM5B inhibitor
COc1ccc(C(=O)N[C@@H]2CN(c3ncccn3)C[C@H]2CN(C)C)c(OC)n1	25µM
O=c1cc(-c2ccncc2)oc2c(-c3cccc4[nH]ccc34)nccc12	-
CCC(CC)NC(=O)c1ccc(C)c(C)c1	-
NC1CCc2nn(CC(=O)NCc3ccc(F)cc3Cl)c(=O)n2CC1 (stereo not given)	-
COc1ccc(NC(=O)Cc2c[nH]c3ncc(-c4ccccc4)cc23)cc1OC	-
COC(=O)/C(C#N)=C/c1ccc(OC)c(COc2cccc(C(F)(F)F)c2)c1	-
Cc1c(C(=O)O)sc2ccsc12	-
Clc1cc(Cl)c(N/N=C/c2ccccc2I)c(Cl)c1	-
Cc1ccc(NC(=O)c2nn(-c3ccccc3)c(=O)c3ccccc23)c(F)c1	-
O=C(O)C1=NOC2CN(C(=O)C3CCCCC3)CC12 (stereo not given)	-
Cn1nccc1-c1cc2c(cn1)CN(Cc1ccncc1)CCN2	35µM
CN1CC(CO)C2(CCN(Cc3ccc(Cl)cc3)CC2)C1 (stereo not given)	-
CCNC(=O)c1cc(NC(=O)C(C)C)cc2nc(C)ccc12	25.1µM
COc1ccc(C=O)cc1OCc1ccc(F)cc1Cl	-
Cc1cccc(C(=O)NCc2nnc3cc(-c4nc(C(C)C)no4)ccn23)c1	28.2µM
Cc1ccc(CNC(=O)CCc2ccccc2)cn1	-
CCOc1ccccc1C1CC(=O)N(Cc2ccccc2)c2c1c(C)nn2-c1nc(C)cc(C)n1 (stereo not given)	-
O=C(c1cc(C2CC2)nc2onc(C3CCCNC3)c12)N1CCC(F)CC1 (stereo not given)	-
Cc1cc(-c2cc3c(ccn3C)c(C(=O)NCc3c(C)cc(C)[nH]c3=O)n2)ccn1	-
COc1ccc(OCCOC(=O)Cc2coc3cc4c(cc23)CCC4)cc1	-
O=C(c1ccccc1)N1CCCCC1c1nc(-c2cccnn2)no1 (stereo not given)	-
COc1ccc(NC(=O)[C@@H]2C[C@@H](c3cccc(C(F)(F)F)c3)N(C)C2)cc1OC	-
O=C(c1noc(-c2ccc(F)cc2)n1)N1CCN(c2ccccc2F)CC1	31.6µM
COc1ccccc1C(=O)Nc1ccccc1C(C)C	-
O=C(c1ccc(F)cc1)N1CCCC2(CNc3ccccc3[S+](=O)([O-])N2)C1 (stereo not given)	-
COc1ccccc1C(=O)N1CC(CNC(=O)C2CC2)C2(C1)CN(c1ccccc1)C2 (stereo not given)	-
